# Results filed as inconclusive are left out. The source made the active and inactive calls. Unless noted, no cut-off is given here; in the data, nearly all actives have AC50 up to about 26 µM.
# Key:
# [1] = viability loss in pontine glioma line – cell-based, SU-DIPG-XVII, MIPE5.0, CellTiter-Glo, qHTS, dose response (AID 1347060); conditions: CellTiter-Glo ATP luminescence;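 for AC50: cells exposed to compound for 48 hours before viability readout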
# [2] = viability loss in pontine glioma line – cell-based, SU-DIPG-XIII, MIPE4.0, CellTiter-Glo, qHTS, dose response (AID 1347061; cut-off not given, nearly all actives have AC50 up to about 37 µM;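 note: cells exposed to compound for 48 hours before readout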); conditions: CellTiter-Glo ATP luminescence
# [3] = viability loss in pontine glioma line – cell-based, JHH-DIPG-1, MIPE4.0, CellTiter-Glo, qHTS, dose response (AID 1347062; cut-off not given, nearly all actives have AC50 up to about 27 µM;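 for AC50: cells exposed to compound for two days before readout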); conditions: JHH-DIPG-1 viability, CellTiter-Glo ATP luminescence
# [4] = viability loss in pontine glioma line – cell-based, SU-DIPG-IV, MIPE4.0, CellTiter-Glo, qHTS, dose response (AID 1347063; cut-off not given, nearly all actives have AC50 up to about 30 µM;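 note: compound exposure lasted 48 hours before the viability readout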); conditions: CellTiter-Glo ATP luminescence
# [5] = viability loss in pontine glioma line – cell-based, SU-DIPG-XIII, MIPE5.0, CellTiter-Glo, qHTS, dose response (AID 1347064; cut-off not given, nearly all actives have AC50 up to about 23 µM;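 for AC50: cells exposed to compound for 48 hours before the viability read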); conditions: CellTiter-Glo ATP luminescence
# [6] = viability loss in pontine glioma line – cell-based, SU-DIPG-XXV, MIPE5.0, CellTiter-Glo, qHTS, dose response (AID 1347065); conditions: CellTiter-Glo ATP luminescence;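 note: cells exposed to compound for 48 hours before ATP readout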
# [7] = growth inhibition of DIPG cells – cell-based, MIPE4.0 library, CellTiter-Glo luminescence, qHTS (AID 1347066; cut-off not given, nearly all actives have AC50 up to about 30 µM;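 note: cells exposed to compound for 48 hours before readout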); conditions: SU-DIPG-VI viability, CellTiter-Glo ATP luminescence
# [8] = growth inhibition of DIPG cells – cell-based, MIPE5.0 library, qHTS (AID 1347068; cut-off not given, nearly all actives have IC50 up to about 30 µM;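 for IC50: cells exposed to compound for 48 hours before viability readout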); conditions: SU-DIPG-XXV viability
# [9] = JHH-DIPG-1 glioma cell viability, MIPE5.0 library, CellTiter-Glo luminescence, qHTS (AID 1347067); conditions: JHH-DIPG-1 glioma viability, CellTiter-Glo ATP luminescence;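 note: cells exposed to compound for 48 hours before readout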
# [10] = growth inhibition, single agent or in combination, cell-based, chromothripsis tumors, cisplatin or BGB combos (AID 1671449; in the data active = inhibition above about 80%;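 note: cells exposed for 96 hours; 0% = vehicle DMSO and 100% = killing by high DMSO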); conditions: LFS_MB_P medulloblastoma cells
# [11] = growth inhibition, single agent and combos, cell-based, chromothripsis tumors, cisplatin or BGB combos (AID 1671450; in the data active = inhibition above about 80%;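 note: cells exposed to compound for four days; 0% = vehicle DMSO and 100% = cell killing by high DMSO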); conditions: HDN33 neuroblastoma cells, stronger effect = higher value
# [12] = growth inhibition, single agents and combos, ICB984, cell-based, cisplatin or BGB combos, synergistic combos for chromothripsis tumors (AID 1671451; call rule not given here;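 note: cells exposed for 96 hours before readout; 0% = vehicle DMSO and 100% = killing by high DMSO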); conditions: ICB984 medulloblastoma cells, drug combinations, stronger effect = higher value
# [13] = growth inhibition, single agents and combos, HTB85, cell-based, BGB or cisplatin IC20 combos, synergistic combos for chromothripsis tumors (AID 1671453; in the data active = inhibition above about 80%;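 note: cells exposed for 96 hours before readout; 0% = vehicle DMSO and 100% = high DMSO killing control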); conditions: HTB85 osteosarcoma cells, drug combinations, stronger effect = higher value
# [14] = growth inhibition, MDA-MB-436, cell-based, BGB or cisplatin combos, synergistic combos for chromothripsis tumors (AID 1671458; call rule not given here;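 note: cells exposed for 96 hours; 0% = vehicle DMSO and 100% = killing by high DMSO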); conditions: MDA-MB-436 breast carcinoma growth inhibition, drug combinations, stronger effect = higher value
# [15] = BT084 cell growth, single and combined drugs, ICGC_MB145, cisplatin and BGB IC40 combos (AID 1671461; in the data active = inhibition above about 80%;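 note: cells exposed to drugs for 96 hours; 0% = vehicle DMSO and 100% = high DMSO full killing control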); conditions: BT084 medulloblastoma cells, drug combinations, stronger effect = higher value
# [16] = RCMB18 cell growth, single agent and combined, cisplatin and BGB IC40 combos (AID 1671462; in the data active = inhibition above about 80%;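 note: cells exposed to compound for four days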); conditions: RCMB18 medulloblastoma cells, stronger effect = higher value
# [17] = viability loss with induced miR-34 in A549 – imaging, A549 dox-inducible miR-34, nuclei and caspase counts, primary screen (AID 1347080;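 active = compounds whose cell count with miR-34 switched on is under 0.7 times the count with it off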); conditions: A549 miR-34 inducible, Hoechst nuclei count, 48 h
# [18] = MELAS cybrid and Rieske KO viability enhancers – cell-based, MELAS cybrids, Rieske KO mouse fibroblasts, CellTiter-Glo, primary screen (AID 1508586;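 active = mean z-score across replicates of 1.96 or higher in either the MELAS or the Rieske mutant cell line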;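 note: z relative to plate mean and SD of compound and empty wells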); conditions: low glucose
# [19] = compounds altering HSF1 focus formation in cells – imaging, Selleck Cancer Library (AID 1347162; in the data active = plate-normalised HSF1 focus index below about 0.46); conditions: human cells, HSF1 nuclear foci imaging, at 10 µM; SSMD: measured here: HSF1 foci SSMD mean; cell count: measured here: cell number; plate-normalised HSF1 focus index: stronger effect = lower value
smiles,measurement,setting,value
CC(C)(O)c1cc2nc(-c3cnc(N)nc3)nc(N3CCOCC3)c2s1,AC50,[1],1180 nM (active)
same,AC50,[2],590 nM (active)
same,AC50,[3],833 nM (active)
same,AC50,[4],52.6 nM (active)
same,AC50,[5],1050 nM (active)
same,AC50,[6],417 nM (active)
same,AC50,[7],148 nM (active)
same,IC50,[8],1180 nM (active)
O=[N+]([O-])c1cn2c(n1)OC[C@@H](OCc1ccc(OC(F)(F)F)cc1)C2,AC50,[1],26300 nM (active)
same,outcome,[2],inactive
same,outcome,[3],inactive
same,outcome,[4],inactive
same,outcome,[5],inactive
same,outcome,[6],inactive
same,outcome,[9],inactive
same,outcome,[8],inactive
O=C(/C=C/c1ccc(CN(CCO)CCc2c[nH]c3ccccc23)cc1)NO,AC50,[1],525 nM (active)
same,AC50,[2],1180 nM (active)
same,AC50,[3],235 nM (active)
same,AC50,[4],935 nM (active)
same,AC50,[5],332 nM (active)
same,AC50,[6],295 nM (active)
same,AC50,[7],235 nM (active)
same,AC50,[9],417 nM (active)
same,outcome,[8],inactive
same,inhibition,"[10]; at 0.5 µM, stronger effect = higher value",-16.3% (inactive)
same,inhibition,"[10]; measured here: combination with BGB IC20, at 0.005 µM",-29.5%
same,inhibition,"[10]; measured here: combination with BGB IC40, at 0.005 µM",-69.2%
same,inhibition,"[10]; measured here: combination with BGB IC40, at 0.05 µM",-42.5%
same,inhibition,"[10]; measured here: combination with cisplatin, at 0.5 µM, stronger effect = higher value",-26.1%
same,inhibition,"[10]; measured here: combination with cisplatin, at 5 µM, stronger effect = higher value",114%
same,inhibition,"[11]; BGB combo, at 5 µM",99.9%
same,inhibition,[11]; at 0.5 µM,99.3% (active)
same,inhibition,"[11]; cisplatin combo, at 5 µM",99.9%
same,inhibition,"[11]; measured here: with BGB IC20 combination, at 0.5 µM",98.5%
same,inhibition,"[11]; measured here: with cisplatin IC20 combination, at 0.5 µM",99.7%
same,inhibition,"[11]; single agent, at 5 µM",99.9%
same,inhibition,"[12]; BGB IC20 combo, at 0.005 µM",71.4%
same,inhibition,"[12]; BGB IC40 combo, at 0.005 µM",89.6%
same,inhibition,"[12]; BGB IC40 combo, at 0.05 µM",100%
same,inhibition,[12]; at 0.5 µM,-29.4% (inactive)
same,inhibition,"[12]; cisplatin combo, at 0.05 µM",101%
same,inhibition,"[12]; cisplatin combo, at 0.5 µM",-36.3%
same,inhibition,"[12]; cisplatin combo, at 5 µM",-4.27%
same,inhibition,"[12]; measured here: 5 uM single agent, at 5 µM",13.8%
same,inhibition,[13]; at 0.5 µM,99.3% (active)
same,inhibition,"[13]; measured here: with BGB IC20, at 0.5 µM",98.7%
same,inhibition,"[13]; measured here: with BGB IC20, at 5 µM",99.9%
same,inhibition,"[13]; measured here: with cisplatin IC20, at 0.5 µM",99.9%
same,inhibition,"[13]; measured here: with cisplatin IC20, at 5 µM",99.9%
same,inhibition,"[13]; single agent, at 5 µM",99.9%
same,inhibition,[14]; at 0.5 µM,63.3% (inactive)
same,inhibition,"[14]; measured here: BGB combination, at 0.5 µM",55.8%
same,inhibition,"[14]; measured here: BGB combination, at 5 µM",59.7%
same,inhibition,"[14]; measured here: cisplatin combination, at 0.5 µM",60.4%
same,inhibition,"[14]; measured here: cisplatin combination, at 5 µM",75.3%
same,inhibition,[15]; at 0.5 µM,98.5% (active)
same,inhibition,"[15]; cisplatin combination, at 0.5 µM",101%
same,inhibition,"[15]; cisplatin combination, at 5 µM",104%
same,inhibition,"[15]; measured here: BGB IC40 combination 0.05 uM, at 0.05 µM",38.4%
same,inhibition,"[15]; single agent, at 5 µM",108%
same,inhibition,[16]; at 0.5 µM,82% (active)
same,inhibition,"[16]; cisplatin combo, at 5 µM",98.9%
same,inhibition,"[16]; measured here: BGB IC40 combination, at 0.05 µM",6.39%
same,inhibition,"[16]; measured here: combination with cisplatin, at 0.5 µM",90.4%
same,inhibition,"[16]; single agent, at 5 µM",96.9%
CC[C@H]1OC(=O)[C@H](C)C(=O)[C@H](C)[C@@H](O[C@H]2O[C@H](C)C[C@H](N(C)C)[C@H]2O)[C@](C)(OC)C[C@@H](C)C(=O)[C@H](C)[C@H]2N(CCCCn3cnc(-c4cccnc4)c3)C(=O)O[C@]12C,AC50,[1],26300 nM (active)
same,outcome,[2],inactive
same,outcome,[3],inactive
same,outcome,[4],inactive
same,outcome,[5],inactive
same,outcome,[6],inactive
same,outcome,[9],inactive
COc1ccc(-n2nc(C(N)=O)c3c2C(=O)N(c2ccc(N4CCCCC4=O)cc2)CC3)cc1,outcome,[1],inactive
same,outcome,[2],inactive
same,outcome,[3],inactive
same,outcome,[4],inactive
same,outcome,[5],inactive
same,outcome,[6],inactive
same,outcome,[7],inactive
same,outcome,[9],inactive
same,fold change,"[17]; stronger effect = lower value, cell number ratio, induced over uninduced",0.908 (inactive)
same,fold change,[17]; measured here: relative caspase fold change +Dox/-Dox,0.921
same,cell count,"[17]; measured here: total cells with miR-34 induction, stronger effect = lower value",8080
same,cell count,[17]; measured here: total cells without miR-34 induction,8900
same,z-score,"[18]; MELAS cybrid survival, CellTiter-Glo 48 h, stronger effect = higher value",-0.515 (inactive)
same,z-score,"[18]; Rieske KO mouse fibroblast survival, CellTiter-Glo 72 h",-0.309
NC(=O)Nc1cc(-c2ccc(CN3CCOCC3)cc2)sc1C(N)=O,AC50,[1],1320 nM (active)
same,AC50,[2],18700 nM (active)
same,AC50,[3],20900 nM (active)
same,AC50,[4],16600 nM (active)
same,AC50,[5],13200 nM (active)
same,AC50,[6],934 nM (active)
same,AC50,[9],5250 nM (active)
same,IC50,[8],2950 nM (active)
COc1ccnc2[nH]cc(C(=O)C(=O)N3CCN(C(=O)c4ccccc4)C[C@H]3C)c12,outcome,[1],inactive
same,outcome,[2],inactive
same,outcome,[3],inactive
same,outcome,[4],inactive
same,outcome,[5],inactive
same,outcome,[6],inactive
same,outcome,[9],inactive
same,outcome,[8],inactive
CCNC(=O)c1cc2c(-c3cc(OCCN4CCCC4)c(Cl)cc3Cl)nc(N)nc2s1,AC50,[1],1020 nM (active)
same,AC50,[2],6620 nM (active)
same,AC50,[3],935 nM (active)
same,AC50,[4],2350 nM (active)
same,AC50,[5],2290 nM (active)
same,AC50,[6],1620 nM (active)
same,AC50,[9],1820 nM (active)
C[C@@H]1CCN(C(=O)CC#N)C[C@@H]1N(C)c1ncnc2[nH]ccc12,outcome,[1],inactive
same,outcome,[2],inactive
same,outcome,[3],inactive
same,outcome,[4],inactive
same,outcome,[5],inactive
same,outcome,[6],inactive
same,outcome,[7],inactive
same,outcome,[9],inactive
same,SSMD,[19],3.28
same,cell count,[19],7280
same,plate-normalised HSF1 focus index,[19],1.17 (inactive)
CN[C@@H]1C[C@H]2O[C@@](C)([C@@H]1OC)n1c3ccccc3c3c4c(c5c6ccccc6n2c5c31)C(=O)N[C@H]4O,AC50,[1],135 nM (active)
same,AC50,[2],590 nM (active)
same,AC50,[3],187 nM (active)
same,AC50,[4],1320 nM (active)
same,AC50,[5],85.5 nM (active)
same,AC50,[6],30.3 nM (active)
same,AC50,[7],296 nM (active)
same,AC50,[9],38.2 nM (active)
same,IC50,[8],605 nM (active)
